EPAC1 agonist = validation of human EPAC1 agonists. 1% of 16,000 active. Potency, µM, most hits filed as activators. EPAC1 Rap1b BODIPY-GDP exchange, fluorescence. AID 1645883; note: nearly all actives have a fitted effect of over 70% in size
EPAC2 ant val = validation of human EPAC2 antagonists | Q8WZA2 | 1.7% of 16,000 active | EPAC2 Rap1B BODIPY-GDP exchange, fluorescence | Potency, µM (titrated, usually from 112 µM), hits mostly inhibitors; note: nearly all actives have a fitted effect of over 40% in size
Target sequence (Q8WZA2 whole entry, looked up): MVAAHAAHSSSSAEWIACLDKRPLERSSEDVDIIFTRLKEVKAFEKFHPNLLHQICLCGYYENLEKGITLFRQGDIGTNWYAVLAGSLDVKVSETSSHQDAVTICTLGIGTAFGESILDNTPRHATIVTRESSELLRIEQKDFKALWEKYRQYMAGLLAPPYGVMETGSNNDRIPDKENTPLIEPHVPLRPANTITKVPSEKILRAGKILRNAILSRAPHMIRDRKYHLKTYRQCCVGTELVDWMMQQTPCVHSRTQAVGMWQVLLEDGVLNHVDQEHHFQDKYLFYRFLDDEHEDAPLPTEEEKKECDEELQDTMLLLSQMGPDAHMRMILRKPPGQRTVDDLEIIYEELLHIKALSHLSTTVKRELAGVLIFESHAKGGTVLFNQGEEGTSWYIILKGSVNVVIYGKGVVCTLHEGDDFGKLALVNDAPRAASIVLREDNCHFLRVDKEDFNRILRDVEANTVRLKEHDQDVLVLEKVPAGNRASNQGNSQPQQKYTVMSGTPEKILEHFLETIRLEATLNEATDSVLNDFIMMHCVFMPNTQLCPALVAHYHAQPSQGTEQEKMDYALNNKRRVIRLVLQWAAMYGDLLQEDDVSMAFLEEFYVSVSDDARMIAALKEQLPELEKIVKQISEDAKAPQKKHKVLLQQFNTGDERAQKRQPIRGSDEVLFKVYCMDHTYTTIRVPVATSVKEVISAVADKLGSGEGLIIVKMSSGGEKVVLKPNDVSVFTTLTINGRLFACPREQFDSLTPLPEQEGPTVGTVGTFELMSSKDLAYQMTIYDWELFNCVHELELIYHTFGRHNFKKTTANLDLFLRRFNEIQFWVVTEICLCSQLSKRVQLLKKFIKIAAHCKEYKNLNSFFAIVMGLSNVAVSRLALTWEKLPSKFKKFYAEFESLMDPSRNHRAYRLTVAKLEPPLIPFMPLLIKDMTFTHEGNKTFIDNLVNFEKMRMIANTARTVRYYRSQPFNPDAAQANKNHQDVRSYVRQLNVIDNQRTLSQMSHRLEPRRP
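Fluorescent exchange read-out: 100 nM EPAC2 with 250 nM RAP1B–BODIPY-GDP and 50 uM GDP; BODIPY-GDP release lowers fluorescence. Read at 480/540 nm every 5 min for 30 min at room temperature; normalized to 6.5 mM cAMP.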
A number is an active result; n = inactive; u = inconclusive; ! = not active in a repeat. Compounds with a hit are over-represented: about 2.9% of the library has one in this group of screens. Calls come from the whole dose curve; as a rule, active = well fitted curve in the direction sought with a large enough effect; inconclusive = small, poorly fitted or top-dose-only effect, or another doubt; inactive = no such curve, though single readings can be large; an effect the other way counts as inactive or inconclusive.

SMILES	EPAC1 agonist	EPAC2 ant val
Cc1cc2c(c(-c3nc4ccccc4s3)c1)OC(CNC(=O)CCc1cccnc1)C2 (stereo unspecified)	n	u
CC[C@H]1OC(=O)[C@H](C)[C@@H](O[C@H]2C[C@@](C)(OC)[C@@H](O)[C@H](C)O2)[C@H](C)[C@@H](O[C@@H]2O[C@H](C)C[C@H](N(C)C)[C@H]2O)[C@](C)(O)C[C@@H](C)[C@@H]2N[C@@H](COCCOC)O[C@@H]([C@H]2C)[C@]1(C)O	n	n
COc1ccccc1CNc1nc(-c2cccnc2)nc2ccccc12	89µM	n
CCCCCCCCCCCCCCCC(=O)OC[C@@H](O)[C@H]1OC[C@H](O)[C@H]1O	n	n
O=C(CN1Cc2ccccc2OC(c2ccsc2)C1)NCC1OCCc2ccccc21 (stereo unspecified)	n	n
CC1(C)C(O)CC[C@]2(C)C1CC[C@@]1(C)C2C(=O)C=C2[C@@H]3C[C@@](C)(C(=O)O)CC[C@@]3(C)CCC21C (stereo partly specified)	n	7.1µM
CCC1OC(=O)C[C@@H](O)[C@H](C)[C@@H](O[C@@H]2O[C@H](C)C[C@H](N(C)C)[C@H]2O)[C@@H](CC=O)C[C@@H](C)C(=O)/C=C/[C@]2(C)OC2C1C (stereo partly specified)	n	n
COc1ccc(-c2nc3cc(F)ccc3cc2CN(C(=O)c2cccs2)C2CC2)cc1	n	n
Cc1ccc(C(=O)Nc2cccc(-c3nc(CNC(=O)c4cccc(N(C)C)c4)c(C)o3)c2)s1	n	n
CC1(C)[C@@H](O)CC[C@]2(C)[C@H]3C(=O)C=C4[C@@H]5C[C@@](C)(C(=O)O)CC[C@]5(C)CC[C@@]4(C)[C@]3(C)CC[C@@H]12	n	1.6µM
CN(C)C(=O)c1ccc(/C=C/c2ccnc3ccccc23)cc1	u	n
Cc1ccccc1C1(CC(=O)N2CCCC2c2nccs2)CC(=O)N(C2CCCC2)C1=O (stereo unspecified)	n	n
CCOC(=O)N1CCN(Cc2ccc3c(c2)CN(C(=O)c2ccc(C#CC(C)(C)O)o2)CCO3)CC1	n	u
Cc1ccc2nccc(/C=C/c3ccc(N(C)C)cc3)c2c1	112µM	n
O=c1c(-c2cc(F)cc(F)c2)nc2cnc(N3CCNCC3)nc2n1Cc1cccs1	u	44.7µM
CC(=O)OC1CCC2(C)C(CCC3(C)C2C(=O)C=C2C4CC(C)(C(=O)OCCN5CCCCC5)CCC4(C)CCC23C)C1(C)C (stereo unspecified)	n	n
Cc1ccc(SC[C@H](C)CN2CC[C@H](C)CCC2=O)cc1	n	u
COc1ccc(C(=O)N2CCC[C@@]3(CCN(Cc4cc(C(F)(F)F)cc(C(F)(F)F)c4)C3)C2)cc1	n	14µM
CN(Cc1ccco1)c1ncnc2ccc(-c3cccnc3)cc12	n	n
CCC(=O)O[C@@H]1CC(=O)O[C@H](C)C/C=C/C=C/[C@@H](O)[C@H](C)C[C@H](CC=O)[C@H](OC2O[C@H](C)[C@@H](O[C@H]3C[C@@](C)(O)[C@@H](OC(=O)CC)[C@H](C)O3)[C@H](N(C)C)[C@H]2O)[C@H]1OC (stereo partly specified)	n	n
COc1ccc(C(=O)N2CCC3(CCCN(c4cccc(-c5ccccc5)c4)C3)CC2)cc1	100µM	n
CC(=O)Nc1ccc(SC[C@H](C)CN2CC[C@H](C(C)(C)C)CCC2=O)cc1	n	56.2µM
Cc1ccccc1-c1ccc(CN2CCc3nnc(C(NS(C)(=O)=O)C(C)C)n3CC2)cc1 (stereo unspecified)	n	u
CN(Cc1ccco1)c1ncnc2ccc(-c3ccc4c(c3)OCO4)cc12	n	35µM
O=C(c1cnccn1)N1CCC[C@@]2(CCN(c3cccc(-c4ccccc4)c3)C2)C1	100µM	u
SMILES	EPAC1 agonist	EPAC2 ant val
O=C(CO)[C@@H](O)[C@H](O)[C@@H](O)C(=O)O	n	n
Cc1ccc2ncc(C)c(/C=C/c3ccc(N(C)C)cc3)c2c1	n	n
COCCn1c(=O)c(-c2ccc(OC)cc2)nc2cnc(Nc3ccccc3)nc21	n	n
C=CC[C@@H]1/C=C(\C)C[C@H](C)C[C@H](OC)[C@H]2O[C@@](O)(C(=O)C(=O)N3CCCC[C@H]3C(=O)O[C@H](/C(C)=C/[C@@H]3CC[C@@H](O)[C@H](OC)C3)[C@H](C)[C@@H](O)CC1=O)[C@H](C)C[C@@H]2OC	n	79.4µM
COCC(=O)N1CCC2(CCCN(C(=O)Nc3cccc(C#N)c3)C2)CC1	n	n
O=c1c(-c2cc(F)cc(F)c2)nc2cnc(N3CCOCC3)nc2n1Cc1cccs1	n	n
CN(C)Cc1ccccc1-c1ccc2ncnc(N(C)Cc3ccco3)c2c1	n	n
C=C1C[C@]23C[C@@]1(O)CC[C@H]2[C@@]12C=C[C@H](O)[C@@](C)(C(=O)O1)[C@H]2[C@@H]3C(=O)O	45µM	n
COC(=O)N1CCC2(CCCN(c3cccc(-c4ccccc4)c3)C2)CC1	112µM	n
COC(=O)C1CCN(Cc2ccc3c(c2)CN(C(=O)c2cc(-c4ccc(C)o4)[nH]n2)CCO3)CC1	n	u
Clc1cccc(C(c2ccc3nc[nH]c3c2)n2ccnc2)c1 (stereo unspecified)	n	n
COc1cc(OC)c(/C=C/c2ccc3ccccc3n2)c(OC)c1	u	n
CCCCCCCCCCCCCCCCCCN(CCCCCCCCCCCCCCCCCC)c1ccc(/C=C/c2ccnc3ccccc23)cc1	n	n
Cc1cc(N)c2cc(NC(=O)Nc3ccc4nc(C)cc(N)c4c3)ccc2n1	56.2µM	39.8µM
COc1ccc2c(c1)CCc1cnc(-n3ncc(C(=O)NCCCc4ccncc4)c3C)nc1-2	n	n
CO[C@H]1C[C@H](O[C@H]2[C@H](C)O[C@@H](O[C@@H]3/C(C)=C/C[C@@H]4C[C@@H](C[C@]5(C=C[C@H](C)[C@@H](C6CCCCC6)O5)O4)OC(=O)[C@@H]4C=C(C)[C@@H](O)[C@H]5OC/C(=C\C=C\[C@@H]3C)[C@]54O)C[C@@H]2OC)O[C@@H](C)[C@@H]1O	n	n
O=C(O)[C@H](O)[C@@H](O)[C@H](O)[C@H](O)CO	n	n
Cc1cnc(C)c(-c2cc(F)cc3c2OC(CNC(=O)Cc2ccccc2C)C3)n1 (stereo unspecified)	n	n
Cc1nc2sccn2c1CN1CCOc2ccc(CN3CCN(c4ccc(F)cc4)CC3)cc2C1	n	u
Cc1c(C)c2c(c(C)c1OC(=O)CCC(=O)OCCO)CC[C@@](C)(CCC[C@H](C)CCC[C@H](C)CCCC(C)C)O2	n	n
CCCC(=O)OC[C@@H](OC(=O)CCC)[C@@H](OC(=O)CCC)[C@H](Cn1c2nc(=O)[nH]c(=O)c-2nc2cc(C)c(C)cc21)OC(=O)CCC	u	n
CCCCCCC/C=C\CCCCCCCCC(=O)O	n	28.2µM
Cc1cc(C)n(-c2cccc(C(=O)NCC3Cc4cccc(-c5cccnc5)c4O3)c2)n1 (stereo unspecified)	n	n
CC(C)c1nc(C(=O)N2CCOc3ccc(CN4CCN(c5ccccn5)CC4)cc3C2)cs1	n	n
C[C@@]12C(=O)OC(=O)[C@@]1(C)[C@@H]1CC[C@@H]2O1	n	56µM
SMILES	EPAC1 agonist	EPAC2 ant val
Cn1cccc1C(=O)N1CCC2(CCCN(c3cccc(-c4ccccc4)c3)C2)CC1	112µM	n
NCCc1ccc(O)c(O)c1	u	n
COc1ccc(C(=O)N2CCC3(CC2)CN(c2cccc(-c4ccccc4)c2)C3)cc1	112µM	n
CC[C@H]1OC(=O)[C@H](C)[C@@H](O[C@H]2C[C@@](C)(OC)[C@@H](O)[C@H](C)O2)[C@H](C)[C@@H](O[C@@H]2O[C@H](C)C[C@H](N(C)C)[C@H]2O)[C@](C)(O)C[C@H](C)C(=NOCOCCOC)[C@H](C)[C@@H](O)[C@]1(C)O	n	n
O=C(c1ccco1)N1CCC2(CCCN(c3cccc(-c4ccccc4)c3)C2)CC1	u	n
COc1cc2cc3c4c(cc(OC)c(OC)c4c2cc1OC)CCN3C	u	50µM
CCCCC/C=C\C/C=C\C/C=C\C/C=C\CCCC(=O)O	n	u
